In all, about 190,000 compounds went through this assay and about 1,300 (0.68%) were called active. Shown is part of a subset that was picked to be rich in actives. A number with no mark means an inactive call. Cut-off read from the data, not from the text of the source: active = inhibition above about 50%; inactive = the rest.

The target of this test is Mannose-6-phosphate isomerase (Homo sapiens) (UniProt P34949). Briefly: human PMI inhibitors, high substrate, primary screen, biochemical, fluorescence intensity, high mannose 6-phosphate (AID 1220). As to conditions: recombinant PMI enzyme, coupled fluorescence intensity; at 20 µM; active compounds read high.
Chain of Mannose-6-phosphate isomerase (Homo sapiens) (P34949 whole entry, looked up): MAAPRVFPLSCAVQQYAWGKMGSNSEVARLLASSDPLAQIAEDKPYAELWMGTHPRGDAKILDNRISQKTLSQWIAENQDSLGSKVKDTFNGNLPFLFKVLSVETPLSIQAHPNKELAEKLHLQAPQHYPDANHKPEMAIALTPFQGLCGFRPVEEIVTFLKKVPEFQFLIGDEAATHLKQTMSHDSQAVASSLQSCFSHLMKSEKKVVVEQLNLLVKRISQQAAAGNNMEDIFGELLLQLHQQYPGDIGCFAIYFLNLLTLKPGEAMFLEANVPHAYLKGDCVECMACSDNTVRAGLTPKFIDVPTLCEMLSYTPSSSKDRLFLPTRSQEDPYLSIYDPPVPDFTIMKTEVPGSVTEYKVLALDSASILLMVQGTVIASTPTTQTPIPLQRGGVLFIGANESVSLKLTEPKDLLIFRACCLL
The term inhibition denotes the change of the read-out against control, counted positive when it falls. As to `Cc1c(/C=N/Nc2ccc(F)cc2)c(O)n(C)c(=O)c1C#N`, the inhibition was -7%.
As for `COCc1cc(CN2CCN(C)CC2)c(O)c2ncccc12`, the inhibition was 37.9%.
As for `CC(C)C(NC(=O)c1ccc(Br)cc1)C(=O)NC1=NCCS1` (configuration not stated), the figure is -3%; as for `O=S(=O)(Nc1nc2ccccc2nc1Cl)c1ccc2ccccc2c1`, 60.1% (active); as for `Cc1ccc(/C=N/NC(=O)CNC(=O)COc2ccccc2)cc1`, 8.2%.
With `Cc1cccc(C)c1NC(=O)C(=O)c1cn(C)c2ccccc12`, the inhibition is -8.1%.
Take `CC(=O)Nc1ccc(NC(=O)Cn2c(=O)n(-c3ccc(F)cc3)c(=O)c3oc4ccccc4c32)cc1`: the inhibition was -9.8%.
As for `CCOc1ccccc1CNc1ccc(O)cc1`, the figure is 59.4% (active); as for `COc1ccc(C2CCCN2C(=S)Nc2ccc(C)cc2Cl)cc1OC` (configuration not stated), 2.1%.
Regarding `CC(=O)OCc1c(F)c(F)c(-n2nc(C)cc2C)c(F)c1F`, the inhibition was 1.5%.
Consider `O=[N+]([O-])c1cccc(-c2nc(N3CCOCC3)c3ccccc3n2)c1`, for which the inhibition was -8.1%.
`Cc1ccc(-c2nc(CN(CC3CCC3)CC3CCCO3)c(C)o2)s1` (configuration not stated): the inhibition was 5.6%.
The value for `Cc1c(NC(=O)CN2CCN(c3ccccc3)CC2)c(=O)n(-c2ccccc2)n1C` was -8.2%; that for `O=C(N/N=C/c1ccc(-c2ccccc2[N+](=O)[O-])o1)[C@H]1C[C@@H]1c1ccccc1` was 63.4% (active).
The value for `O=C(NCCNS(=O)(=O)c1ccccc1)N1CCOCC1` was -0.7%; that for `O=Cc1cc2ccccc2nc1SCCCF` was 4.2%; that for `CC1=CC(C)(C)Nc2ccc(OS(=O)(=O)c3ccc(C)cc3)cc21` was 51.5% (active).
As to `Oc1ccc(-c2cn3c(n2)SCC3)cc1`, the inhibition is -10.9%.
In the case of `CCOC(=O)c1c(-c2ccsc2)csc1N`, the inhibition is 59.8% (active).
As for `CC(=O)NC1(C(F)(F)F)NC(=O)N(c2ccc(F)cc2)C1=O` (configuration not stated), the figure is -10.2%.
The value for `COc1ccccc1/C=N/Nc1nncc2ccccc12` was -1.9%; that for `CC(CCc1ccccc1)NC(=O)C(=O)N1CCOCC1` (configuration not stated) was 0.1%.
As for `CCN(CC)S(=O)(=O)c1cccc(C(=O)N/N=C/c2cc(OC)c(O)c(OC)c2)c1`, the figure is 15.5%.
Consider `COc1ccc(CNc2ccc(C)c(C)c2)cc1`, for which the inhibition was 9.2%.
The value for `Cc1cc(N2CCOCC2)nc2ccc(NC(=S)N3CCN(c4ccccc4)CC3)cc12` was 52.5% (active).
Consider `CCOC(=O)c1c(C)[nH]c2cc(Br)c(O)cc12`, for which the inhibition is 2.1%.
As to `CCCCc1nnc(NC(=O)CSc2nc(N)cc(=O)[nH]2)s1`, the inhibition is 51.1% (active).
The value for `O=C(Nc1ccccc1)C1=C[C@@H](c2ccc(C(F)(F)F)cc2)C[C@@H](OCc2ccc(CO)cc2)O1` was 18%; that for `CN(C)c1ccc(NC(=O)c2cn(-c3ccccc3)nc2-c2cccs2)cc1` was 13.7%; that for `O=C1COc2ccc(C(=O)COC(=O)Cc3ccccc3F)cc2N1` was -2.3%.
As for `CS(=O)(=O)N1CCC(Oc2ccccc2C(=O)NC(C2CC2)C2CC2)CC1`, the figure is 2.8%.
`CCOc1ccccc1NC(=O)C1CCN(S(=O)(=O)c2c(C)noc2C)CC1`: the inhibition was 2.7%.
As for `COc1cc(OC)cc(C(=O)NNC(=S)NCc2ccco2)c1`, the figure is -10.1%.
The value for `CC1C2CC(C(S(=O)(=O)N3CCOCC3)C2=O)C1(C)C` (configuration not stated) was 8.3%; that for `CCCCC(=O)Nc1ccc(NC(=S)NC(=O)c2cccs2)cc1OC` was 14.4%; that for `CC(C)CCNC(=O)C(NS(=O)(=O)c1ccc2c(c1)c(=O)n(C)c(=O)n2C)c1ccccc1` (configuration not stated) was -11.2%.
As for `COc1cccc(-n2c(N)c(C#N)c3ccc([N+](=O)[O-])cc3c2=O)c1`, the figure is 16.8%; as for `Cc1cc2cc(C=C(C#N)C#N)c(Cl)nc2cc1C`, 54.1% (active).
For the molecule `Cc1c(C(=O)NC(C)CCc2ccccc2)cccc1[N+](=O)[O-]` (configuration not stated), the inhibition is 10.1%.
For the molecule `CNCc1ccccc1Sc1cc(O)ccc1O`, the inhibition is 41.3%.
The value for `Nc1ccccc1N=c1ssnc1Cl` was 38.1%; that for `Cn1c(=O)cc(-c2ccccc2)c2ccccc21` was 0.3%; that for `CCCC(=O)Nc1cc(OC)c(NC(=O)NC2CCCCC2)cc1OC` was 51.8% (active).
The value for `COC(=O)c1ccc(S(=O)(=O)N2CCCCC2)o1` was 9%; that for `CCN(C(=O)CN1CCN(c2ccccc2)CC1)c1c(N)n(Cc2ccccc2)c(=O)[nH]c1=O` was 7.8%.
The value for `N#C/C(=C/c1ccc(N2CCOCC2)o1)c1nc2ccccc2[nH]1` was 38.4%; that for `CCOC(=O)c1cc2c(C)n(-c3ccc(N(C)C)cc3)c(C)c2cc(C(=O)OCC)c1=O` was 37.3%; that for `CC1(C)CC(=O)C2=C(C1)N(c1cccnc1)C(N)=C(C#N)C2c1cccs1` (configuration not stated) was 53.9% (active).
For the molecule `Clc1nssc1=Nc1ccccc1`, the inhibition is 36.5%.
As for `C=CCNC(=S)Nc1cccc2[nH]ncc12`, the figure is 52.5% (active); as for `CCCS(=O)(=O)C(=C(Nc1ccccc1)Nc1ccccc1)S(=O)(=O)CCC`, -4.7%; as for `CCOC(=O)c1c(C)oc2c1c1c(c3ccccc32)OCN(Cc2cccnc2)C1`, 67.3% (active).
The value for `Brc1ccc(-c2ccc(/C=N/Nc3nc(N4CCOCC4)nc(N4CCOCC4)n3)o2)cc1` was 5.4%.
In the case of `Nc1[nH]nc2nc(NCc3ccccc3)c3c(c12)CCN(Cc1ccccc1)C3`, the inhibition was 3.5%.
The value for `Cn1c(=O)c2c(nc(SCC(=O)Nc3ccccc3)n2C)n(C)c1=O` was 6.1%; that for `COc1ccccc1NC(=O)c1cnc(Nc2ccccc2OC)c2ccccc12` was 6.4%.
As for `O=C(CSc1ccc(C(F)(F)F)cc1[N+](=O)[O-])Nc1ccc2ccccc2c1`, the inhibition was 10.8%.
As for `O=C(N/N=C/C(Br)=C/c1ccccc1)C1CC1`, the figure is 14.3%.
As for `O=C(/C=C\c1ccccc1)Oc1cccc2cccnc12`, the figure is 51.9% (active); as for `CCOc1ccc(N(CC(=O)N2CCCC2)S(=O)(=O)c2c(C)noc2C)cc1`, 0.9%.
As for `O=C1NC(c2ccc(-c3ccccc3[N+](=O)[O-])o2)C(C(=O)c2ccc(F)cc2)C(O)(C(F)(F)F)N1` (configuration not stated), the figure is 42.1%; as for `Nc1cc(Cl)ccc1N1CCCC1`, 36.3%.

These data come from PubChem BioAssay AID1220 (Sanford-Burnham Center for Chemical Genomics, 2008).
